Source: PubChem BioAssay (NCATS)
The source made the active and inactive calls. The call rests on the fitted dose curve; in most records, active means well fitted activation curve with a large enough effect; inconclusive means small, poorly fitted or top-dose-only effect; inactive means flat fitted curve, though single readings scatter.

Assay: Confirmation and Secondary Assay for Modulators of Hemoglobin Beta Chain Splicing at IVS2 705 locus (AID 930);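 further: HeLa cells stably expressing the EGFP-705 splicing reporter; GFP fluorescence per well restored by corrected splicing of the IVS2-705 intron in EGFP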
Conditions: HeLa EGFP-705 splicing reporter, GFP fluorescence, 48 h; series mostly up to 46.1 µM
Summary of the method: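 HeLa EGFP-705 reporter; 500 cells/well, o/n 37C 5% CO2; cpd 2 d; 488 ex/500-520 em laser scan; total peak GFP intensity/well. Ref: 500 nM […] antisense PNA.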

outcome, inactive:
CC(=O)c1c(O)cc(O)cc1O, COc1ccc(-c2cc(=O)c3ccccc3o2)cc1, COc1c2c(cc3occ(-c4ccc5c(c4)OCO5)c(=O)c13)OC(C)(C)C=C2, COc1ccc2c(c1)OC/C(=C/c1ccc(OC)c(OC)c1)C2=O, C=C1C2CC[C@@]3(C)C(c4ccoc4)OC(=O)C[C@@]13OC1CC(OC(C)=O)C(C)(C)C(CC(=O)OC)[C@@]12C (stereo not given in full), COc1cc(OC)c2c(=O)c(-c3ccc4c(c3)OCO4)coc2c1, COc1cccc(-c2cc(=O)c3ccc(OC)cc3o2)c1, CC1(C)C(=O)C=C[C@@]2(C)C1C=C[C@@]1(C)C2CC[C@@]2(C)C(c3ccoc3)OC(=O)C3OC312 (stereo not given in full), Nc1nc2c(ncn2C2OC(COC(=O)c3ccccc3)C(OC(=O)c3ccccc3)C2OC(=O)c2ccccc2)c(=O)[nH]1 (stereo not given), CC(=O)Oc1c(-c2ccccc2)oc2c(CC=C(C)C)c3c(c(OC(C)=O)c2c1=O)C=CC(C)(C)O3
